# For some assays here: Entries with a potency or affinity are not part of this list.
# Legend:
# Design in all cases: scale not given: direction of the effect not stated beside the values
# [1] = molecular target: Protein translocase subunit SecA (Escherichia coli (strain K12)) (UniProt P10408); assay: Assay to Identify E. coli SecA ATPase Inhibitors; format: functional; conditions: 30 µM
# [2] = molecular target: T1, Ubiquitin-activating enzyme e1, putative (Leishmania donovani (strain BPK282A1)) (UniProt E9BSI1); assay: Leishmania donovani Ubiquitin Activating Enzyme (LdE1); format: functional; conditions: 30 µM
# T1 sequence (whole entry): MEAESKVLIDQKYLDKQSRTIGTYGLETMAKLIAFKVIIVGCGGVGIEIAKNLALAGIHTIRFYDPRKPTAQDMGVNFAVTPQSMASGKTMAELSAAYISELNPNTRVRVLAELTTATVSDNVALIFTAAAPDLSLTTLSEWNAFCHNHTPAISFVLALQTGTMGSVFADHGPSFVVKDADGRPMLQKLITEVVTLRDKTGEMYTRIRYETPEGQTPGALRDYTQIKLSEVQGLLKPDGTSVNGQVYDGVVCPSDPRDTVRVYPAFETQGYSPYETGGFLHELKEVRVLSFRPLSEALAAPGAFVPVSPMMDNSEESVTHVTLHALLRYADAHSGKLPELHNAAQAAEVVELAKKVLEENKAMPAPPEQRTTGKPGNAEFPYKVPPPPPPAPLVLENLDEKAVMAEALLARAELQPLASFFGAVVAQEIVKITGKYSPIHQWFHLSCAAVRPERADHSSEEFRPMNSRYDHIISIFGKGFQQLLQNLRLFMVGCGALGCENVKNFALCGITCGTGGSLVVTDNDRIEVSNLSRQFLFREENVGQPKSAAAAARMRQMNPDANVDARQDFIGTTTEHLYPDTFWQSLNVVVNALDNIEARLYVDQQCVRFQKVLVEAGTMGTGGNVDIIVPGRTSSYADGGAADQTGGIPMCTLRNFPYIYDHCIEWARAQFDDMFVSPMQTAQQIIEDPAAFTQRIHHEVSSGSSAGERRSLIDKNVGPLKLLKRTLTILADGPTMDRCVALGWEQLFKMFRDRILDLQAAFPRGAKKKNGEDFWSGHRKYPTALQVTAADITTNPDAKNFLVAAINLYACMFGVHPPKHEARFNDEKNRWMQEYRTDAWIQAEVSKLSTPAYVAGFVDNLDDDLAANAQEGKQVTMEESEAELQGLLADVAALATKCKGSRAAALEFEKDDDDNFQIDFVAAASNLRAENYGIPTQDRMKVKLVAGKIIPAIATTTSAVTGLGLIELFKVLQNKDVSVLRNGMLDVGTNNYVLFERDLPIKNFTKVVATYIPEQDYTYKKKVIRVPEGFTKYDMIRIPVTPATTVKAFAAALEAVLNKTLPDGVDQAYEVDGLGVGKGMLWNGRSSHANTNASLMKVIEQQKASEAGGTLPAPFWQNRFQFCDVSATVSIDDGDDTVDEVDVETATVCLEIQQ
# [3] = molecular target: AMP-activated protein kinase, AMPK (Homo sapiens) (UniProt P54646+O43741+P54619+Q9UGJ0+Q9Y478+Q13131+Q9UGI9); assay: AMP-dependent Kinase enzyme assay. An in vitro enzyme assay that detects ADP turnover that is directly proportional to AMPK activity. This uses naive AMPK that is activated during the assay with MK-8722; format: functional; conditions: 30 µM
# [4] = molecular target: Sialic acid-binding Ig-like lectin 9 (Homo sapiens) (UniProt Q9Y336); assay: Hs-Siglec9 ALPHAscreen SOP 20170721; conditions: 10 µM
# Sequence of Sialic acid-binding Ig-like lectin 9 (Homo sapiens) (Q9Y336 whole entry): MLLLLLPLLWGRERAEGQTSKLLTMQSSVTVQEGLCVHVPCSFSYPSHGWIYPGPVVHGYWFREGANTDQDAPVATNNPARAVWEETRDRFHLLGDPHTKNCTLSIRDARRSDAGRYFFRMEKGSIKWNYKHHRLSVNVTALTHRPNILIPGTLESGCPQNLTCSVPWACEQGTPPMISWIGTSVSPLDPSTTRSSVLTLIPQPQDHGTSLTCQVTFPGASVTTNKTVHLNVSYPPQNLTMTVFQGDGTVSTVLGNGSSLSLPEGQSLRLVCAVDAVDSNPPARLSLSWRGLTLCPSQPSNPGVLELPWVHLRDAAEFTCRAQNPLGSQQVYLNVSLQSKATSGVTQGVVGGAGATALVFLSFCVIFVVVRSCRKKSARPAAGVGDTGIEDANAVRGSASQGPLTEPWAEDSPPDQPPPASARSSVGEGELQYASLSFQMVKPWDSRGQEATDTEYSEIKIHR
# [5] = system: Trypanosoma cruzi; assay: Trypanosoma cruzi phosphomannomutase and mannose-1-phosphate guanylyltransferase assay; format: functional; conditions: 10 µM
# [6] = molecular target: T2, Arginase-2, mitochondrial (Homo sapiens) (UniProt P78540); assay: in vitro enzyme assay to detect the production of urea directly proportional to the activity of Arginase II; format: functional; conditions: 33.3 µM; further: in the data most compounds retested in dose-response had high values
# T2 sequence (whole entry): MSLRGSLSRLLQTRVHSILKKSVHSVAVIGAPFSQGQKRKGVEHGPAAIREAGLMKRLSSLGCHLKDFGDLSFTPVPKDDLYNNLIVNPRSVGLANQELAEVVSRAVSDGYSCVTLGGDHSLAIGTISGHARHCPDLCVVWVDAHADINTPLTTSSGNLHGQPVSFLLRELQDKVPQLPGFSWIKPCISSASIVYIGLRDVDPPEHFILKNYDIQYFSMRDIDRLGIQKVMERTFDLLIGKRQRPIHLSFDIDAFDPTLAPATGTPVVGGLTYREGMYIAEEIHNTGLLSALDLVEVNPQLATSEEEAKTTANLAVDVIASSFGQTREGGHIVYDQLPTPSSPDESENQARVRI
# [7] = molecular target: T3, Proteasome subunit beta (Trypanosoma cruzi) (UniProt O96673); assay: Trypanosoma cruzi proteasome chymotrypsin-like activity (TcProtChymo) assay.; further: in the data most compounds retested in dose-response had high values; format: functional; conditions: 9.37 µM
# T3 sequence (whole entry): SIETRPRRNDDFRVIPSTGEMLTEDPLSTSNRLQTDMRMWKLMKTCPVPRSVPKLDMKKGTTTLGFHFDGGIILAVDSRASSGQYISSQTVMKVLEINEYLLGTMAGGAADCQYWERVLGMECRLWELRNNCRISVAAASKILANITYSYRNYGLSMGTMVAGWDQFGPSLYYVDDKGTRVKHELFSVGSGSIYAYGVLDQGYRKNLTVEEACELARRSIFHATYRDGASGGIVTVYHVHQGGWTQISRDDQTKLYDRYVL
# [8] = species on record: Homo sapiens; assay: To identify inhibition of the IFN signalling (Jak-Stat) pathway via expression of an eGFP reporter gene under the control of an IFN-stimulated response element (ISRE) containing MxA promoter.; format: functional; conditions: 30 µM
# [9] = molecular target: T4, Tyrosyl-tRNA synthetase, putative (Trypanosoma cruzi (strain CL Brener)) (UniProt Q4DSP6); assay: Trypanosoma cruzi tyrosyl tRNA synthetase (TcYRS) _High Tyrosine SOP; format: functional; conditions: 30 µM; further: in the data most compounds retested in dose-response had high values
# T4 sequence (whole entry): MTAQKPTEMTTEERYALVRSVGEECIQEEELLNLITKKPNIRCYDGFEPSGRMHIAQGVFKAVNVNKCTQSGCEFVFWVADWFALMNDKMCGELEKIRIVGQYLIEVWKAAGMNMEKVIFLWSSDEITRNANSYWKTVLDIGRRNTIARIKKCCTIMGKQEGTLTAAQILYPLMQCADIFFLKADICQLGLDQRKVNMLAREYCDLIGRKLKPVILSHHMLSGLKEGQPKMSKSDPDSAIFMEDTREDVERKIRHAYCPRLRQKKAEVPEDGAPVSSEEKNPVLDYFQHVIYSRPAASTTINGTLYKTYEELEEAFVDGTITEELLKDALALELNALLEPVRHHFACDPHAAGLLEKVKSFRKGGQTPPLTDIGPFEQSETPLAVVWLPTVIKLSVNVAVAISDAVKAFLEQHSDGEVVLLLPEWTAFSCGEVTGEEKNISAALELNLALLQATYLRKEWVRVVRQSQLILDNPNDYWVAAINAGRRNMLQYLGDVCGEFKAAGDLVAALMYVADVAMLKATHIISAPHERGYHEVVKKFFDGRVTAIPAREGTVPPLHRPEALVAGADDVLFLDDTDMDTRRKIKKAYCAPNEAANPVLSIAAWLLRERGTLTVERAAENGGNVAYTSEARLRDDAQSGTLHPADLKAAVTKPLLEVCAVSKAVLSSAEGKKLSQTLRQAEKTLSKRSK
# [10] = molecular target: T4, Tyrosyl-tRNA synthetase, putative (Trypanosoma cruzi (strain CL Brener)); assay: Trypanosoma cruzi tyrosyl tRNA synthetase (TcYRS) SOP; format: functional; conditions: 30 µM
# [11] = molecular target: Chromo domain-containing protein 1 (Saccharomyces cerevisiae (strain ATCC 204508 / S288c) (Baker's yeast)) (UniProt P32657); assay: ScCHD-1 Enzyme Inhibition Assay; format: functional; conditions: 30 µM; further: in the data most compounds retested in dose-response had high values
# Sequence of Chromo domain-containing protein 1 (Saccharomyces cerevisiae (strain ATCC 204508 / S288c) (Baker's yeast)) (P32657 whole entry, the tested form may be a part): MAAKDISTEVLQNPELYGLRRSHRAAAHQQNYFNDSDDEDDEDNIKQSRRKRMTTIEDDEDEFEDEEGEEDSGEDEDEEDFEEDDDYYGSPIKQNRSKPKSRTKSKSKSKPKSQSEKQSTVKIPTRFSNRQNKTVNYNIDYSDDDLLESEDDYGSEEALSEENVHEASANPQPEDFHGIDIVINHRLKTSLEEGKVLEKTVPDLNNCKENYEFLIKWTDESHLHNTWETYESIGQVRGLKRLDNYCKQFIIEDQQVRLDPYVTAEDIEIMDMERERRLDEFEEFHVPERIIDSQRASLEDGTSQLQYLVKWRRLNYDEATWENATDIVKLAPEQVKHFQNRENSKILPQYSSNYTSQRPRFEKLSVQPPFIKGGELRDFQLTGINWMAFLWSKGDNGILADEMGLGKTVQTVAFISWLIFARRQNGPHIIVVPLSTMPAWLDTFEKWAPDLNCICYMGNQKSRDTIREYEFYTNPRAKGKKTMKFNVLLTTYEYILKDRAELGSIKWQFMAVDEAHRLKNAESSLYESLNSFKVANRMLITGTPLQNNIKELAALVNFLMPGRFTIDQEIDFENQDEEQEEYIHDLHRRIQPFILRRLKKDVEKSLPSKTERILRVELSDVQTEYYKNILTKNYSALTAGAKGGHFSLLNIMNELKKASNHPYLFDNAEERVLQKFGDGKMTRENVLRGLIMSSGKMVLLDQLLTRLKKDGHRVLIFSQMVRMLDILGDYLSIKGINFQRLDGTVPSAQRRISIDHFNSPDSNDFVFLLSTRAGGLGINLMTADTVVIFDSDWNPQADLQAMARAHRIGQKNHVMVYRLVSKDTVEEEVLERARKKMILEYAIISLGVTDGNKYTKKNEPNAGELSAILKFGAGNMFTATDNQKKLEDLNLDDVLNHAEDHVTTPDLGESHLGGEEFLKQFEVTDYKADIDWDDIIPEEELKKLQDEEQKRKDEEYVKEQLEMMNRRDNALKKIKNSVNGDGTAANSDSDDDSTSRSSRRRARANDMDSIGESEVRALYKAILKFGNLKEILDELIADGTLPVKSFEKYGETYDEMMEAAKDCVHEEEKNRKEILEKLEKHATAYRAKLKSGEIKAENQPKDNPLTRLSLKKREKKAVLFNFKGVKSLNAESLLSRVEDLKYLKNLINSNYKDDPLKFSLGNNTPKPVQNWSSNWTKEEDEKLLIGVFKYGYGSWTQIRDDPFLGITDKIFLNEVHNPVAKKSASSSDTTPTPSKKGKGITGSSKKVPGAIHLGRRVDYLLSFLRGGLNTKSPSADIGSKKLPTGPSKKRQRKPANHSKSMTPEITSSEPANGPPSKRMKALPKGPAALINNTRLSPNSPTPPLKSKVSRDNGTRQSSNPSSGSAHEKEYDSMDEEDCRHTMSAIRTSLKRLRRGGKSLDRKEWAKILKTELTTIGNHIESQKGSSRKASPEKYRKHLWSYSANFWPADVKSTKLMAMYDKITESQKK
# Sequence of Protein translocase subunit SecA (Escherichia coli (strain K12)) (P10408 whole entry): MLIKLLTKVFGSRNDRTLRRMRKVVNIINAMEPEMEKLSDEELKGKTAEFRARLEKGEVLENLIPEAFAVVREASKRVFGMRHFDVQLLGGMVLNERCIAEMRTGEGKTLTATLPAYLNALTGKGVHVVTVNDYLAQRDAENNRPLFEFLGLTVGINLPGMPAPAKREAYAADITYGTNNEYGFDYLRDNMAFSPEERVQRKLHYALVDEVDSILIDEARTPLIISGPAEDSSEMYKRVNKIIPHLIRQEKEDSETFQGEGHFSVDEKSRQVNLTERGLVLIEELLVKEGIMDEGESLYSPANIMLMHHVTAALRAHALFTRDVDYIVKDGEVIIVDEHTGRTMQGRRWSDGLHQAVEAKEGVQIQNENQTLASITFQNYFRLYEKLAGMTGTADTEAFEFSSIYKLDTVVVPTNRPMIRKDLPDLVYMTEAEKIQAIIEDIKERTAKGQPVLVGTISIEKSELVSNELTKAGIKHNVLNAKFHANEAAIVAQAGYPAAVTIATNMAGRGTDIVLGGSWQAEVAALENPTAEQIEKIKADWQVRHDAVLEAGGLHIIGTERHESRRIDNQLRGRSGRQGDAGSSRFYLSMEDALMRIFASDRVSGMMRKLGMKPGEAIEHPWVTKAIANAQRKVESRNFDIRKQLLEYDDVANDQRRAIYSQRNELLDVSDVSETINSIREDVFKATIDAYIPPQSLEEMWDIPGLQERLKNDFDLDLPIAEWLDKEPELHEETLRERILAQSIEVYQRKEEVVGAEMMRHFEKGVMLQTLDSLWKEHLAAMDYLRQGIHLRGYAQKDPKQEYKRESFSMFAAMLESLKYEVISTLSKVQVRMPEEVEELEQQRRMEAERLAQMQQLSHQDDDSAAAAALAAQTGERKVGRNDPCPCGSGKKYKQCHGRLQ
Structure (SMILES),Percent Effect [1] [%],Percent Effect [2] [%],Percent Effect [3] [%],Percent Effect [4] [%],Percent Effect [5] [%],Percent Effect [6] [%],Percent Effect [7] [%],Percent Effect [8] [%],Percent Effect [9] [%],Percent Effect [10] [%],Percent Effect [11] [%]
CC(O)CN1CCC(CNCc2c[nH]nc2C(C)(C)C)CC1 (configuration not stated),-6.44,18.9,-5.82,1.39,-6.7,-2,11.9,13.9,4.43,3.7,-9.13
O=C(NCN1CCc2ccccc2C1)c1cnccn1,-0.536,2.7,-2.81,-3.19,-7.33,2.73,10.4,0.709,1.07,6.17,-6.84
CS(=O)(=O)CC(=O)N1C[C@@H]2COC[C@]2(c2nnc(C3CC3)o2)C1,-5.11,21.3,-7.29,-4.69,3.86,-53.9,14,19.8,3.12,22.5,-11.9
O=C(c1cc(C2CC2)[nH]n1)N1CCN(Cc2ccsc2)CC1,-5.68,21.6,-3.2,10.8,10.7,1.66,14,9.93,7.92,23.2,-1.29
Cc1n[nH]c(C)c1NC(=O)CN1CCn2c(nnc2C(C)C)C1,-0.613,2.6,7.19,2.99,2.06,2.74,5.42,-7.56,0,0,-16.6
N#Cc1cc(NS(=O)(=O)c2ccc(C(=O)O)cc2F)ccc1F,-2.74,-13.5,-2.89,0.735,-0.472,4.41,-3.24,-0.301,0.493,1.24,-0.823
COC[C@@]12CCO[C@@H]1CCN(C(=O)COc1ccccc1OC)C2,0.312,8.22,-2.94,5.31,-4.76,-2.4,17.2,3.04,5.21,11.1,-3.51
COc1ccc(-c2nc(CN3CCCC3Cn3cccn3)no2)cc1 (configuration not stated),-6.58,7.79,-5.32,11.9,8.99,-6.41,9.12,12.7,5.83,21.9,-11.9
CC(Oc1ccccc1C(F)(F)F)C(=O)NS(=O)(=O)C(C)C (configuration not stated),7.54,0,5.54,-3.2,4.88,-2.92,14.1,-2.84,6.93,11,-6.88
COCCn1ccc(=O)c(OCC(=O)Nc2cccc(C(C)=O)c2)c1C,-2.27,12,3.85,5.25,0.982,-5.11,13.5,-24.6,8.47,20.5,-3.7
COc1ccc(CN2C[C@H]3CN(c4ccsc4)C(=O)[C@H]3C2)cc1,-1.53,0,6.82,-0.914,-3.23,0.955,19,14.6,2.16,10.3,-1.59
CCNC(=O)c1ncn2c1CN(C)S(=O)(=O)c1ccccc1-2,0.812,2.74,2.65,7.01,-2.58,-2,14,11,1.04,6.17,-0.402
CC(C)c1ncc2c(n1)CN(Cc1cccc(OCC(N)=O)c1)CC2,-3.71,10.5,-32.8,10.8,2.44,4.6,-1,-8.11,8.33,0,4.59
CC(=O)N1CCN(C(=O)C(C)n2cncn2)CC1 (configuration not stated),-3.75,8.86,5.62,3.27,1.13,-1.5,10.3,1.42,5.21,12.7,-21.9
CC(C)C(=O)N1CCCC(c2ncncc2-c2ccncc2)C1 (configuration not stated),-0.489,10.7,4.63,-4.06,5.91,-4.89,6.61,-4.43,1.06,8.97,-4.02
COc1cc(C(=O)N2CCCC(CNS(C)(=O)=O)C2)cc(OC)c1C (configuration not stated),-5.54,13.5,77.8,-1.48,2.74,0.802,1.26,11,7.39,16.1,-4.09
CS(=O)(=O)CCC(=O)N1CCC2(CCCN(C3CCOCC3)C2=O)C1 (configuration not stated),0.12,8.22,-3.26,6.39,1.19,-3.19,12.6,-2.62,6.25,13.6,-3.06
C[C@H]1C[C@@H]2CCN(C(=O)c3ccncn3)C[C@H]2O1,-5.91,0,-1.04,-0.649,1.56,2.08,1.27,-2.6,5.94,8.54,-3.12
Cc1cc(C)c(CNC(=O)NCC(O)COc2ccccc2)c(=O)[nH]1 (configuration not stated),-9.63,7.89,4.9,1.32,-0.84,-0.719,-1.1,12,1.48,-1.24,-2.07
CC(C)CCN1CCN(Cc2nc(C3CC3)no2)CC1,-7.83,-2.7,1.67,-0.524,1.17,-0.417,9.38,2.9,2.97,-3.66,-0.984
Cc1nc(C2CCCN(C(=O)CCCn3ccnc3C)C2)no1 (configuration not stated),-3.92,-5.2,-5.99,-4.13,-3.37,3.56,-3.21,22.2,-0.971,-2.44,5.19
COc1ccccc1CC(=O)NCCCN1CCCC1C(=O)N(C)C (configuration not stated),-0.00806,8.22,-2.99,6.95,2.35,8.64,18.6,-15.4,6.45,-2.5,-6.6

# — ChEMBL document CHEMBL3988442, “University of Dundee, Small-Polar-MMV Screening Library” (2021)
